# Measurements as given in the supplement of paper PMC3545927.
# Some of the results follow. The hit rate among all sequences tested is not known here.
# Target: furin, P09958
# Assay: furin cleavage Z-score vs untreated control; higher = more cleavage, active = 3.5 or more, inactive = 1 or less, 8 variable residues between constant flanks
# Experimental: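 Multiplexed peptide-cDNA fusion cleavage assay. 8-mer variable peptides flanked by constant Cys-Ala (N-term) and Ala-Gly-Asn-Ala-Ser-Ala-Ser-Ala (C-term) and conjugated to a cDNA oligonucleotide were bead-immobilised via the N-terminus. They were treated with purified furin at a 1:10 enzyme:substrate ratio in 50 mM HEPES pH 7.5, 1 mM CaCl2, 100 mM NaCl for 7.5, 15 or 30 min. Released cDNA was counted by next-generation sequencing, and log counts versus no-furin controls were lowess-adjusted and converted to robust Z-scores.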
# furin, P09958, sequence (P09958 whole entry): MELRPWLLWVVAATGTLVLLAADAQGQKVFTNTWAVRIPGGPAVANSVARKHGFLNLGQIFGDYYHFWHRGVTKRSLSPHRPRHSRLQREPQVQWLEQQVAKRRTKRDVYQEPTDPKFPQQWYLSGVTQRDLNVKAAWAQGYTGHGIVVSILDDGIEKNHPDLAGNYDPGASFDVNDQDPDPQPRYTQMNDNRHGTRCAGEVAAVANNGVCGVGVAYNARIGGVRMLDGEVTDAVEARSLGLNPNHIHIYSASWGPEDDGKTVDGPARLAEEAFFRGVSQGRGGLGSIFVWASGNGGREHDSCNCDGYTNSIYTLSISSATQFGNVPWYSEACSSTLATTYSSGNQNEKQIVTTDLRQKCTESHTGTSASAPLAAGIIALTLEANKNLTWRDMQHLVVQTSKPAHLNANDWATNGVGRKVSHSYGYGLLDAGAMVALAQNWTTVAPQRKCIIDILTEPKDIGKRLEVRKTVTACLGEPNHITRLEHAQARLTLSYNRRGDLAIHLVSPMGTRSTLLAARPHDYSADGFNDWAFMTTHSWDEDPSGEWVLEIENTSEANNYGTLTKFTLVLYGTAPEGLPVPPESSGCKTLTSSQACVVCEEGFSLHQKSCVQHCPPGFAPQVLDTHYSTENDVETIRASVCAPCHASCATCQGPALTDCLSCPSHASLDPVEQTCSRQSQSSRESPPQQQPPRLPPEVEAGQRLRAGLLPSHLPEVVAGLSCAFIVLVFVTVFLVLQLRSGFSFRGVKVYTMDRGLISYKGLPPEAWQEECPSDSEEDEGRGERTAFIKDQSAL
Sequence,furin cleavage Z-score (7.5 min),furin cleavage Z-score (15 min),furin cleavage Z-score (30 min)
CATDNRSRKRAGNASASA [FS-1658],-0.57 (inactive),0.304 (inactive),-1.94 (inactive)
CAEVCTSTWVAGNASASA [HC2200],-1.07 (inactive),-0.375 (inactive),0.694 (inactive)
CAAVEVDGAGAGNASASA [CS7],0.521 (inactive),0.0281 (inactive),-2.24 (inactive)
CASLKRDVSLAGNASASA [FS-2473],-0.763 (inactive),0.0335 (inactive),1.41
CASLKRQKRQAGNASASA [FS-502],11.6 (active),12.1 (active),8.85 (active)
CAENPCHRPSAGNASASA [HC2341],-0.397 (inactive),1.48,0.0102 (inactive)
CANLLRVFRQAGNASASA [FS-468],0.426 (inactive),-0.885 (inactive),0.089 (inactive)
CALLRRPFRQAGNASASA [FS-1361],2.8,1.06,3.65 (active)
CAKQGVSKRHAGNASASA [FS-261],2.25,2.44,3.51 (active)
CASSNVSVAHAGNASASA [HC1554],-2.36 (inactive),-0.374 (inactive),-0.657 (inactive)
CAEVIKGGRHAGNASASA [HC852],-2.02 (inactive),-1.42 (inactive),-1.4 (inactive)
CAVQIVSTAAAGNASASA [HC690],0.498 (inactive),-1.18 (inactive),-0.374 (inactive)
CALYRLGAVQAGNASASA [HC973],0.321 (inactive),-0.642 (inactive),0.286 (inactive)
CALLRRGKRHAGNASASA [FS-51],11 (active),10.8 (active),8.35 (active)
CALLRIPQAIAGNASASA [HC329],-0.657 (inactive),-1.81 (inactive),-0.194 (inactive)
CASDGRGKRHAGNASASA [FS-1277],6.1 (active),6.45 (active),6.27 (active)
